From PubChem BioAssay
Entries with a potency or affinity are not part of this list. Records with an inconclusive call do not appear. Calls of active or inactive are those of the source. Unless noted, how the calls were made is not given here.

Columns and labels:
[1] = RMG-1 ovarian cancer cell viability loss – cherry-pick, dose response (AID 687029;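 active means signal drop whose fitted half-maximal concentration is at most twice the top valid dose, in every test run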;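 further: cells exposed to compound for 96 hours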); details: RMG-1 viability, CellTiterGlo ATP luminescence, 96 h; series mostly up to 35 µM
[2] = IOSE-T80 viability loss, PAX8-independent line – cell-based, cherry-pick, selectivity assay for PAX8 inhibitor project, dose response (AID 687032;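 active means fitted half-maximal concentration for viability loss no higher than twice the top valid dose, in every repeat run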;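 further: cells exposed to compound for 96 h before reading; 0% = neutral control wells and -100% = 2 µM mitoxantrone kill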); details: CellTiterGlo ATP luminescence, 96 h; series mostly up to 35 µM
[3] = general cell-killing toxicity readout – plate reader, dry powder samples, cytotoxicity control for PAX8 inhibitor project, dose response (AID 743021); details: cell line, non-specific cytotoxicity counter-screen; series mostly up to 35 µM
[4] = CMV-driven luciferase expression suppression in HEK293 – cell-based, luminescence, dry powder, counter-screen for Pax8 inhibitor project, dose response (AID 743020;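 active means signal-lowering compounds whose fitted half-maximal concentration is at or below twice the top tested dose in every run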;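 further: HEK293 cells stably expressing the CMV luciferase reporter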); details: HEK293 CMV-luciferase reporter, SteadyGlo luminescence, 24 h; series mostly up to 35 µM
[5] = IGROV1 cell killing – plate reader, dry powder samples, PAX8 inhibitor project, dose response (AID 743043); details: IGROV1 ovarian cancer cell cytotoxicity; series mostly up to 35 µM;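 further: more negative means fewer viable cells or more cytotoxicity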
[6] = OVCAR-3 cell viability loss – plate reader, dry powder samples, PAX8 inhibitor project, dose response (AID 743044); details: NIH:OVCAR-3 ovarian cancer cell viability, hits give low values; at 4.2 µM unless noted
[7] = toxicity toward immortalized ovarian surface epithelium – cell-based, plate reader, dry powder samples, cytotoxicity control for PAX8 inhibitor project, dose response (AID 743045); details: IOSE-T80 ovarian epithelial cells; series mostly up to 35 µM;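 further: 0% = neutral control median and -100% = positive control median; more negative values mean more cell killing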
[8] = A2780 cell killing – plate reader, dry powder samples, cytotoxicity control, dose response (AID 743046); details: A2780 ovarian cancer cytotoxicity; series mostly up to 35 µM;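 further: 0% = neutral control wells and -100% = cytotoxic reference compound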
[9] = OVCAR8 cell viability loss – plate reader, dry powder samples, PAX8 project, dose response (AID 743197); details: series mostly up to 35 µM
[10] = toxicity toward HepG2 liver cells – cell-based, plate reader, cherry-pick, antagonist series, cytotoxicity control, dose response (AID 743416); details: series mostly up to 26 µM;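 further: 0% = neutral control wells and -100% = positive control wells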
[11] = target: Melanocortin receptor 4 (Homo sapiens) (UniProt P32245); assay: blockade of melanocortin 4 receptor signaling – cell-based, plate reader, cherry pick, counter-screen for LGR2 antagonist project, dose response (AID 743444); details: MC4R-expressing cells, antagonist mode; series mostly up to 35 µM

Measured: max activity

C[C@]12CC[C@H](O)C[C@H]1CC[C@@H]1[C@@H]2C[C@@H](O)[C@]2(C)[C@@H](C3=CC(=O)OC3)CC[C@]12O
inactive: [1] | [2] | [3]

COc1ccc(C(c2nnnn2Cc2ccccc2)N2CCC(n3c(=O)[nH]c4ccccc43)CC2)cc1 (centres undefined)
inactive: [1] | [4] | [3]

CC(=CCOc1ccc2ccc(=O)oc2c1)C1=CC(=O)C(C)(C)O1
inactive: [1] | [2] | [3]

CC(N)C(=O)NC1C2C(=C(O)CC(O)C2O)C(=O)OC1(C)C(Cl)Cl (centres undefined)
inactive: [1] | [3]

CC(=O)OC1CC(OC2C(O)CC(OC3C(O)CC(OC4CCC5(C)C(CCC6C5CCC5(C)C(C7=CC(=O)OC7)CCC65O)C4)OC3C)OC2C)OC(C)C1OC1OC(CO)C(O)C(O)C1O (centres undefined)
inactive: [1] | [2] | [3]

O=C(C1CC1)N1C[C@@H]2N[C@H](C1)[C@@H]2c1ccc(-c2ccncc2)cc1
inactive: [1] | [2] | [3]

CC(=O)OC1CC(OC2C(O)CC(OC3C(O)CC(OC4CCC5(C)C(CCC6C5CC(O)C5(C)C(C7=CC(=O)OC7)CCC65O)C4)OC3C)OC2C)OC(C)C1OC1OC(CO)C(O)C(O)C1O (centres undefined)
inactive: [1] | [3]

O=C(Cc1ccccn1)N1CCCCN2[C@@H](CO)[C@@H](c3ccc(-c4ccc(F)cc4)cc3)[C@@H]2C1
inactive: [2] | [4] | [3] | [5] | [6] 9.98% | [7] | [8] | [9]

COc1cc2c(cc1OC)CN(c1ccc([N+](=O)[O-])c(C(F)(F)F)c1)CC2
inactive: [10] | [11]
